Source: the supplement of paper PMC11732987, “Enantioselective OTUD7B fragment discovery through chemoproteomics screening and high-throughput optimisation” (Communications Chemistry, 2025)

Columns and labels:
Assay in all cases: log2 ratio of Biotin-Ahx-Ub-VS probe labelling (fragment/DMSO); higher = less target engagement (more negative = stronger competition), active = hit call of the paper (q ≤ 0.05, log2 ratio ≤ -1)
Settings in all cases: compound concentration: 200 uM; treatment time: 3 h
USP34 = USP34 (UniProt Q70CQ2)
Procedure, shortened: (§1)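 Labelled DUBs from HEK293T lysate were NeutrAvidin-enriched, digested with LysC and trypsin, and run by diaPASEF LC-MS/MS. Before that, each 495 µg sample in Tris/CHAPS/IGEPAL buffer with protease inhibitors was treated in triplicate with fragment at 200 µM or vehicle for 3 h, then with Biotin-Ahx-Ub-VS at 0.5 µM final for 1 h. Values are average log2 ratios of fragment over vehicle by unpaired t-test, based on global-median-normalised Spectronaut label-free quantities from proteins with ≥2 unique peptides.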

USP36 = target: T1, USP36 (UniProt Q9P275)
T1 sequence (whole entry): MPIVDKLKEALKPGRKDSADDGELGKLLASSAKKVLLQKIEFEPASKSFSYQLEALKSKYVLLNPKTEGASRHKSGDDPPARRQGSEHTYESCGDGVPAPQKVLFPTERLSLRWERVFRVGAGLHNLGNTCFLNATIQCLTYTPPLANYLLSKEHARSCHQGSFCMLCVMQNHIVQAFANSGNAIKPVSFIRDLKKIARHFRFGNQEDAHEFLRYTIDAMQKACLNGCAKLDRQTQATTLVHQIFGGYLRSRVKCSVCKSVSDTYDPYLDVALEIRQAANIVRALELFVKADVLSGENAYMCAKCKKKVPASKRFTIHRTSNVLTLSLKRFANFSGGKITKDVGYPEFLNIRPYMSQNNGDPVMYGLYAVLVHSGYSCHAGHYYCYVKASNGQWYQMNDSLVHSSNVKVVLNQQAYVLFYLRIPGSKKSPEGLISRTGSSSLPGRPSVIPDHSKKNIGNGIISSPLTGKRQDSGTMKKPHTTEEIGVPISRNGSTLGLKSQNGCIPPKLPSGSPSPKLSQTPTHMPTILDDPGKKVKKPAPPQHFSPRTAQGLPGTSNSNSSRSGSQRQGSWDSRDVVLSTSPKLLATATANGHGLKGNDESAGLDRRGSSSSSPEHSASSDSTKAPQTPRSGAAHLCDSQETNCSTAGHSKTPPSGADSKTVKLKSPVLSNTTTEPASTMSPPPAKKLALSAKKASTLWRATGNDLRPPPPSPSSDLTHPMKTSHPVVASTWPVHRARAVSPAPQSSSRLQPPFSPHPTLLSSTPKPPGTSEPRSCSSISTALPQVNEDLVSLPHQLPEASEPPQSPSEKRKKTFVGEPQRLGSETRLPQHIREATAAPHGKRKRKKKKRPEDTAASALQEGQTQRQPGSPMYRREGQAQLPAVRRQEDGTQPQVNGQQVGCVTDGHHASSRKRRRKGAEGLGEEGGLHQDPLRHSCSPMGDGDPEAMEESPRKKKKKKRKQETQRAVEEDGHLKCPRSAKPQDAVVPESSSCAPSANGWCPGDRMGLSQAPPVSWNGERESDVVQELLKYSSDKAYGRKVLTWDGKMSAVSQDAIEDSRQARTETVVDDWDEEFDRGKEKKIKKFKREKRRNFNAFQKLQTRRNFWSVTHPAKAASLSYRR
Procedure, shortened: as §1

USP38 = target: T2, USP38 (UniProt Q8NB14)
T2 sequence (whole entry): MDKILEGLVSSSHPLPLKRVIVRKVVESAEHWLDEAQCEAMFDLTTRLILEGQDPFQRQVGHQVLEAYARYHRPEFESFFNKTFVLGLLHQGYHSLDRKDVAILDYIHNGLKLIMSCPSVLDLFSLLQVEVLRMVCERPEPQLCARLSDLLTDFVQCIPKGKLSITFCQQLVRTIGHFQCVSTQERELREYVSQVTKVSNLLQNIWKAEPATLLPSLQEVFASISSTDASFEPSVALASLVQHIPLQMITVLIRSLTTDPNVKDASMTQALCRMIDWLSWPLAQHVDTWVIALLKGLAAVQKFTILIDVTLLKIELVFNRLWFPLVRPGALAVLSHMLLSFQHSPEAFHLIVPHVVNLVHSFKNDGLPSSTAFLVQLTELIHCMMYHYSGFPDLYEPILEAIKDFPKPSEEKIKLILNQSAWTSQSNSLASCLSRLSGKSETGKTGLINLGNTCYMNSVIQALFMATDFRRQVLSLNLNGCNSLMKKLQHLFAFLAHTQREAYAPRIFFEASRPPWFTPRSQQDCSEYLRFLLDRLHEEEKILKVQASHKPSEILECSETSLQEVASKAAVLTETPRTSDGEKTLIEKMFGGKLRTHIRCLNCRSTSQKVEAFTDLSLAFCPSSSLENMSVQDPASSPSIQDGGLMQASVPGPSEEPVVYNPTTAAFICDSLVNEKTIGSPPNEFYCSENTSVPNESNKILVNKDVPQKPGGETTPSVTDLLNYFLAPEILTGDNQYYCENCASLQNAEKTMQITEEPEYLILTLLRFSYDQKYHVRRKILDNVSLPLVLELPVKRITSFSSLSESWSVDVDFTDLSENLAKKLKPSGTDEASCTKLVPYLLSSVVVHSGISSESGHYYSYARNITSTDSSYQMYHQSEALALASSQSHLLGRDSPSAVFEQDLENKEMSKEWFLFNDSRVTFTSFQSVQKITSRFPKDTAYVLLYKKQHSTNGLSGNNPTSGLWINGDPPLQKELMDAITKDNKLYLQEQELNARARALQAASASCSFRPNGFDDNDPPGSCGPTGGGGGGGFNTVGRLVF
Procedure, shortened: as §1

USP39 = target: T3, USP39 (UniProt Q53GS9)
T3 sequence (whole entry): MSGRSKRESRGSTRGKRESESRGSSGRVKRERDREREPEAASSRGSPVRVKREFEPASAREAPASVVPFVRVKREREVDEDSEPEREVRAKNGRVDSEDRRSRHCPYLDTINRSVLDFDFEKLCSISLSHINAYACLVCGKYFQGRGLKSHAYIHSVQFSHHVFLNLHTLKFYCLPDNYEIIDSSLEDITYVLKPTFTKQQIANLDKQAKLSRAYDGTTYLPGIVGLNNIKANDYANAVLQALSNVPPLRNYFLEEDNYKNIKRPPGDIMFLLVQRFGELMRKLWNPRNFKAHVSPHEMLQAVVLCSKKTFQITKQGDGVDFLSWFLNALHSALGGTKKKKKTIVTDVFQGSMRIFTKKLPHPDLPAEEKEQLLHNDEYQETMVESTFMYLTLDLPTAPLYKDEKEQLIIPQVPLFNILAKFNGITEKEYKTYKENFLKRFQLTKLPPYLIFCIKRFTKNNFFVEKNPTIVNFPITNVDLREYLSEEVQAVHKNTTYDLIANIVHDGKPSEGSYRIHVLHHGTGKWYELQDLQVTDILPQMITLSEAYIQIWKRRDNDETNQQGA
Procedure, shortened: as §1

USP4 = target: T4, USP4 (UniProt Q13107)
T4 sequence (whole entry): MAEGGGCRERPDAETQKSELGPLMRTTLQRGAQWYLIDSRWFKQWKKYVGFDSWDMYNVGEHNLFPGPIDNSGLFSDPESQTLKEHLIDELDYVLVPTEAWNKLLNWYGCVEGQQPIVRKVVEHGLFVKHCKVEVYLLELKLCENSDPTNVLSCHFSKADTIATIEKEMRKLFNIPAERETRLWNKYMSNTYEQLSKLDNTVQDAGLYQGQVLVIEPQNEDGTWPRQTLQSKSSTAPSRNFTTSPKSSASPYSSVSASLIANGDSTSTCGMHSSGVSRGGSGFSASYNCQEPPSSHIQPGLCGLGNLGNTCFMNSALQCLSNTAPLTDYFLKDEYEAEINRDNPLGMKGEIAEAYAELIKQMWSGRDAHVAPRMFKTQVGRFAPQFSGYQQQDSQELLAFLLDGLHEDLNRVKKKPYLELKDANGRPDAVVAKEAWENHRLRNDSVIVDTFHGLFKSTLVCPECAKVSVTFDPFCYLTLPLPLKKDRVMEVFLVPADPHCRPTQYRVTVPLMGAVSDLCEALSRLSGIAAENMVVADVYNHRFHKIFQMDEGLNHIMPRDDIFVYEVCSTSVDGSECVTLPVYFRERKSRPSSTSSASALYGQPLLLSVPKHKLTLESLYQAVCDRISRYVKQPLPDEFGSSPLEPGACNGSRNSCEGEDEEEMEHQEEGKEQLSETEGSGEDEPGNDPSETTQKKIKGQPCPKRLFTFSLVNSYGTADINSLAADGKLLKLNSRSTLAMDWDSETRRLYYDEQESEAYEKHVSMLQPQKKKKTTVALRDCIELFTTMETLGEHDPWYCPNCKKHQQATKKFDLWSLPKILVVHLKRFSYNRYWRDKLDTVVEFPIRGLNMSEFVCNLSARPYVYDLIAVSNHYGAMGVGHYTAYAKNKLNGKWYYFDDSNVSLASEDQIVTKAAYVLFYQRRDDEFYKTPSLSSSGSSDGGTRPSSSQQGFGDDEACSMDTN
Procedure, shortened: as §1

Measured: log2 ratio of Biotin-Ahx-Ub-VS probe labelling

Sequence of USP34 (Q70CQ2 whole entry, the tested form may be a part): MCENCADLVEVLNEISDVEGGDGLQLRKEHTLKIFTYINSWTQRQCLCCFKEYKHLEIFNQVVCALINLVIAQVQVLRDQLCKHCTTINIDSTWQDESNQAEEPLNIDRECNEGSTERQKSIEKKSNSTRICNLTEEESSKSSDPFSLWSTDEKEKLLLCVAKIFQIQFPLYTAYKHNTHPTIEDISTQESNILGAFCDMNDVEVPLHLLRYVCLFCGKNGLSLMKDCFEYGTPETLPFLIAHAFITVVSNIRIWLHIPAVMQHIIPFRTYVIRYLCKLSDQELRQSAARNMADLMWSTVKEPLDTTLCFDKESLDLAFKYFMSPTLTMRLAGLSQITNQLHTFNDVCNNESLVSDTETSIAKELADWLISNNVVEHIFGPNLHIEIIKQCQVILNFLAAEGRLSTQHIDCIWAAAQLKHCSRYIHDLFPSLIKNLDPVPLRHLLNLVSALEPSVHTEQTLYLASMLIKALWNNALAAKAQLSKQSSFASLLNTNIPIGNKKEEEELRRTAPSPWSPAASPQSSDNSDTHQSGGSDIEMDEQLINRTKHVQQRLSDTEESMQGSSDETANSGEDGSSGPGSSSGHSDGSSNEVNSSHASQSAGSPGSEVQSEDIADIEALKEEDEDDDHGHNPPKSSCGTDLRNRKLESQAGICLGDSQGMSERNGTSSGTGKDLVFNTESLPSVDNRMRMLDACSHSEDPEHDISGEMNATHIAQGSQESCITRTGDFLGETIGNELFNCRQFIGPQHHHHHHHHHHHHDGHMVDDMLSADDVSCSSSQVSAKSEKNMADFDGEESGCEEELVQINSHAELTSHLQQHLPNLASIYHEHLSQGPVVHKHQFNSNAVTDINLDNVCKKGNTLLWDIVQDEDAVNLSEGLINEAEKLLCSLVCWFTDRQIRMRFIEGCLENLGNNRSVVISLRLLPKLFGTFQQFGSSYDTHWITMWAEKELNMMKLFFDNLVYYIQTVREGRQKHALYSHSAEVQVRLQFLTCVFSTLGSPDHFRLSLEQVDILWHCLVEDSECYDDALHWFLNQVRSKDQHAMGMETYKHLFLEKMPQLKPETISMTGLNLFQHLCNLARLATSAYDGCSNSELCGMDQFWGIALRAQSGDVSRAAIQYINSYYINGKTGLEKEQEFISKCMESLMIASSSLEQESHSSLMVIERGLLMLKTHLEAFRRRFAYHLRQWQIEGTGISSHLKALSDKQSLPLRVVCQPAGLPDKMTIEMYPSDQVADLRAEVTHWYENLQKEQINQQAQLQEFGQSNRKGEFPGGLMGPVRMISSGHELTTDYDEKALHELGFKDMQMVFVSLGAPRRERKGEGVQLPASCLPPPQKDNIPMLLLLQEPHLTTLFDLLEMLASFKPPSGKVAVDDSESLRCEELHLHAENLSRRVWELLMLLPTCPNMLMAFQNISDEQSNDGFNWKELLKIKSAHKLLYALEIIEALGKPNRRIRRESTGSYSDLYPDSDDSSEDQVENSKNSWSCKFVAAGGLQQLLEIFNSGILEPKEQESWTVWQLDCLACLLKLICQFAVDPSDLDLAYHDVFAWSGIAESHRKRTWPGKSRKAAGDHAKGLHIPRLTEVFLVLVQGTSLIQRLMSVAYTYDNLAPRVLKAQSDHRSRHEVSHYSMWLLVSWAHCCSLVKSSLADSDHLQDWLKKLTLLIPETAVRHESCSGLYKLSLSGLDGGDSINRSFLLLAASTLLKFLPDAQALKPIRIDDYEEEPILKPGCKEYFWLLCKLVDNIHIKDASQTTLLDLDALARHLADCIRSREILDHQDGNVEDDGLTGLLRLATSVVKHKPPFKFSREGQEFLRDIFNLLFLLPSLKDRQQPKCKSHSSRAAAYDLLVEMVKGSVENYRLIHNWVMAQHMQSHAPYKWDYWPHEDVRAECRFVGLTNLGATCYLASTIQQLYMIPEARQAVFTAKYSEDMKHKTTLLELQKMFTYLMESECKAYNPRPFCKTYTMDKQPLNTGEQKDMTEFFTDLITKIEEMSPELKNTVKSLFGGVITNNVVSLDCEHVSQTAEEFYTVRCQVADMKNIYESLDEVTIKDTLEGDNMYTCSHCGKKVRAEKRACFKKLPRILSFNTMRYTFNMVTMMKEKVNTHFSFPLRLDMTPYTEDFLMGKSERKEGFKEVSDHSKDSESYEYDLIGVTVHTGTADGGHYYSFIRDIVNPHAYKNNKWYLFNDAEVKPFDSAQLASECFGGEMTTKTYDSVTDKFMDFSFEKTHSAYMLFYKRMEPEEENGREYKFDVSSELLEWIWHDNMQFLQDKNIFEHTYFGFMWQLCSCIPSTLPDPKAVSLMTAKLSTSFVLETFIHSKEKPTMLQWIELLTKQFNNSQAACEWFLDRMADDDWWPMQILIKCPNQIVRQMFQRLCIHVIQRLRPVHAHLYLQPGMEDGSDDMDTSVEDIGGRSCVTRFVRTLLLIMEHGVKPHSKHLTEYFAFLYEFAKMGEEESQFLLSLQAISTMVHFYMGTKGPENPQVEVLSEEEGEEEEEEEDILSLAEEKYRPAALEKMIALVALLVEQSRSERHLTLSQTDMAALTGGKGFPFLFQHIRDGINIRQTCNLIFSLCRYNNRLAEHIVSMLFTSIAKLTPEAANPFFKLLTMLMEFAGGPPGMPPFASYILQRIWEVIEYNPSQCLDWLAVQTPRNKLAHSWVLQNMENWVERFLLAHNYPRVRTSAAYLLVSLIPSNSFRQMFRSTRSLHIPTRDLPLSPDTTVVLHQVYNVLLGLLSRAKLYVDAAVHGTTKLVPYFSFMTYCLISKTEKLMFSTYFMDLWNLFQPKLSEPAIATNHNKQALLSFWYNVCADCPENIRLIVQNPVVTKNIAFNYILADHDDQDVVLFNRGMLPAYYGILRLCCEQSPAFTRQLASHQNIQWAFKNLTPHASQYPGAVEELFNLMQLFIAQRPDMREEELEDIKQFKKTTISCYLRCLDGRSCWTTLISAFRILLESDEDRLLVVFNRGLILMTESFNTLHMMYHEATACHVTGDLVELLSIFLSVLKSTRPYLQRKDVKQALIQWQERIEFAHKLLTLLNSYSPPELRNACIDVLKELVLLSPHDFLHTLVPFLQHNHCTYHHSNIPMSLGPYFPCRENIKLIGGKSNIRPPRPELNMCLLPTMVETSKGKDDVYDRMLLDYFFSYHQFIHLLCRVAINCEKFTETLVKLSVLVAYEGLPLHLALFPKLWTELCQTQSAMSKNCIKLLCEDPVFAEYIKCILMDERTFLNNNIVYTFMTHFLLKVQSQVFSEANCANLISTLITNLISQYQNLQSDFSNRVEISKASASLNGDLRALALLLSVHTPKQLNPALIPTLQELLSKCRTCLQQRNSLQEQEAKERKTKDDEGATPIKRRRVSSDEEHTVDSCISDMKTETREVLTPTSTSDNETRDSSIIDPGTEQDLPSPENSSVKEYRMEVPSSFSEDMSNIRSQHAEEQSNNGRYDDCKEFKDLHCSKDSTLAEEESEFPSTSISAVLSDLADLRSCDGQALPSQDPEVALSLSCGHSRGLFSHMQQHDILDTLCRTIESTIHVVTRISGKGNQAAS

CS(=O)(=O)N1CCCN(C(=O)CCl)CC1
inactive: USP34 -0.016 | USP36 -0.255 | USP38 -0.0208 | USP39 0.0871 | USP4 -0.0865
